Test [1] can be described thus: Primary qHTS for Huh7 cytotoxicity: counterscreen for inhibitors of MERS-S pseudotyped particle cell entry (AID 1479147). To be noted: outcome: dose series up to 57.1 µM unless noted. On the technique in general: qHTS replaces the single test concentration by a dilution series.
Test [2] in a line: Primary qHTS for inhibitors of MERS-S pseudo-typed particle cell entry (AID 1479149). Further: nearly all actives have a fitted effect of over 60% in size. On activity change, negative = inhibition: on the % scale 0 is the no-effect control and ±100 the full control effect. To be noted: outcome: dose series up to 57.1 µM unless noted.
Test [3] can be described thus: Primary qHTS for Vero E6 cytotoxicity: counterscreen for inhibitors of SARS-S pseudo-typed particle cell entry (AID 1479150). To be noted: outcome: dose series up to 57.1 µM unless noted.
Test [4] is described as follows: Cytotoxicity counterscreen for inhibitors of SARS-CoV-2 cell entry (AID 1645845). Further: nearly all actives have a fitted effect of over 50% in size. To be noted: outcome: dose series up to 57.1 µM unless noted. In a few lines: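 HEK293-ACE2 cells (Expi293F stably expressing human ACE2) seeded overnight, then compound for 1 h plus 48 h at 37C. Viability as ATP content by luminescence; normalized to wells with cells and media-only wells.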
(The purpose of a counterscreen is to sort out artefacts and off-target activity.)

A short description of test [5]: Primary qHTS to identify inhibitors of SARS-CoV-2 cell entry (AID 1645846). Further: nearly all actives have a fitted effect of over 45% in size. Further: potency means the concentration at half of the fitted maximal effect. To be noted: SARS-CoV-2 pseudovirus cell entry assay, luminescence. In short, it runs like this: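 Data are normalized to wells receiving SARS-CoV-2-S pseudoparticles and those given bald particles. Entry signal was luciferase luminescence in stable hACE2 Expi293F cells, 48 hr post-infection, after 1 hr compound pretreatment.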

Test [6] has as its target Glutathione peroxidase 1 (Homo sapiens) (UniProt P07203). Put plainly: Primary qHTS Assay for Inhibitors of Recombinant Selenoprotein Glutathione Peroxidase 1 (GPX1) (AID 1845191; active means well fitted curve in the direction sought with a large enough effect; an effect the other way counts as inactive or inconclusive; further: on the % scale 0 is the no-effect control and ±100 the full control effect; nearly all actives have a fitted effect of over 65% in size). In a few lines:
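GR-coupled assay: compounds preincubated 30 min at room temperature with GPX1, then reaction started with CHP; final 10 nM GPX1, 1 mM GSH, 0.5 mM CHP, 0.5 mM NADPH, 100 nM GR, 0.01% BSA, pH 7.5 Tris buffer. NADPH fluorescence (340/450 nm) read at 0 and 15 min.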

A short description of test [7]: KB-8-5-11 P-gp reporter qHTS against the NCATS DSHEA and TCM libraries (AID 1919977; active means well fitted curve in the direction sought with a large enough effect; an effect the other way counts as inactive or inconclusive; further: 0% is about no effect). In a few lines:
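Cells were seeded, allowed ~4 h to attach, dosed by pin tool (substance titrations), incubated ~72 h at 37C, then lysed with CellTiter-Glo for 30 min at room temperature before luminescence reading.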

Test [8] has as its target Estrogen receptor (Homo sapiens) (UniProt P03372). Put plainly: qHTS assay for small molecule antagonists of estrogen receptor alpha signaling (AID 588513; active means well fitted curve in the direction sought with a large enough effect in the signal ratio, with a control signal flat, not every such curve was filed as active; the % refers to the signal ratio; further: on the % scale 0 is the no-effect control and ±100 the full control effect). In short, it runs like this: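 Cells were plated at 5000/well and incubated 4 h at 37 C. Compounds were added as 1:2 dilution series, duplicates. 17-beta-estradiol (0.5nM final) was added for 18 h before CCF4 detection.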

Test [9] concerns the target Glucocorticoid receptor (Homo sapiens) (UniProt P04150). Put plainly: qHTS assay for small molecule agonists of glucocorticoid receptor signaling (AID 588532; active means well fitted curve in the direction sought with a large enough effect in the signal ratio, with a control signal flat; the % refers to the signal ratio;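 further: 100% = dexamethasone at 0.1 µM and 0% = DMSO only wells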). To be noted: HeLa MMTV-bla, beta-lactamase ratio, agonist, 18 h; stronger effect = higher value; percent of dexamethasone control, DMSO zero. In a few lines: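 MMTV-bla HeLa beta-lactamase reporter cells in 1% charcoal/dextran FBS medium, compounds up to 92 uM for 18 h at 37 C, CCF4 readout; normalized to 0.1 uM dexamethasone (100%), EC50 and efficacy from Hill fits.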

The target in test [10] is Peroxisome proliferator-activated receptor delta (Homo sapiens) (UniProt Q03181). Put plainly: qHTS assay for small molecule agonists of peroxisome proliferator-activated receptor delta signaling (AID 588534).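 Further: 0% = DMSO basal wells and 100% = positive control agonist at 10 µM.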 In a few lines:
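Cell-based beta-lactamase reporter assay run in agonist mode: cells seeded and incubated 5 hrs at 37 C, compounds added and incubated 18 hrs at 37 C. CCF4 dye fluorescence read after 2 hrs at RT; EC50 and efficacy from Hill fits.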

In test [11] the target is Peroxisome proliferator-activated receptor gamma (Homo sapiens) (UniProt P37231). The test is described as follows: qHTS assay for small molecule antagonists of peroxisome proliferator-activated receptor gamma signaling (AID 588537; active means well fitted inhibition curve with a large enough effect in the signal ratio, with a control signal flat, not every such curve was filed as active; the % refers to the signal ratio;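 further: reporter cells co-stimulated with 50 nM rosiglitazone agonist during compound treatment; % of control where 0% means no effect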). In a few lines:
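Step one: plate 3000 HEK293 UAS-bla cells per well in medium with 1% stripped serum and hold 6-6.5 h at 37 C. Step two: add compound and 50 nM agonist for 16 h. Step three: CCF4 loading, fluorescence read.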

In test [12] the target is Thyroid hormone receptor beta (Homo sapiens) (UniProt P10828). The test is described as follows: qHTS assay for small molecule antagonists of thyroid hormone receptor beta signaling (AID 588547; active means well fitted inhibition curve with a large enough effect in the signal ratio, with a control signal flat, not every such curve was filed as active; the % refers to the signal ratio;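 further: cells stimulated with 0.4 nM T3 agonist during compound exposure; on the % scale 0 is the no-effect control and ±100 the full control effect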). To be noted: TR-UAS-bla HEK293, beta-lactamase ratio, antagonist mode, 18 h. In a few lines: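 TR-UAS-bla GripTite HEK293 cells in 2% charcoal/dextran FBS medium; compounds 0.59 nM to 92 uM with T3 at 0.4nM final, 18 h at 37 C. Beta-lactamase read by CCF4 fluorescence (460/530 nm); Hill fits gave IC50 and efficacy.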

Test [13] can be described thus: qHTS assay for small molecule agonists of the antioxidant response element (ARE) signaling pathway (AID 651741; active means well fitted activation curve with a large enough effect in the signal ratio; the % refers to the signal ratio; further: potency means the concentration at half of the fitted maximal effect; on activation: % of control where 0% means no effect). In a few lines: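 HepG2 ARE-bla cells plated at 2,000 cells/well and incubated 5 h at 37 C/5% CO2 received 23 nL compound in DMSO. After 16 h at 37 C, LiveBLAzer B/G FRET substrate was applied for 2 h at room temperature and fluorescence read.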
The nature of test [14]: qHTS assay for small molecule agonists of the antioxidant response element (ARE) signaling pathway measured by Nrf2-dependant transcriptional activity (AID 720636; active means well fitted curve in the direction sought with a large enough effect in the repeat runs; an effect the other way counts as inactive or inconclusive; further: % of control where 0% means no effect). In short, it runs like this:
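ARE-luc HepG2 cells carrying an Nrf2-responsive luciferase reporter were plated in medium with 1% dialyzed FBS, left 6 hr at 37 C to attach, then exposed to compound for 16 hr. Luciferase luminescence was read after ONE-Glo addition.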

Setting [15] is: activity change, negative = inhibition: at 57.1 µM (top of the series) unless noted, outcome: at 57.1 µM (top of the series) unless noted.

“And” between values parts separate entries of the source, which are not always exact repeats. Equal entries are not always repeated. Records with an inconclusive call do not appear. Some structures have more than one record in an assay (separate samples or runs), and their calls can disagree. The source made the active and inactive calls. Unless noted, the call rests on the fitted dose curve.

This note sets out measurements from PubChem BioAssay (NCATS).

Chain of Peroxisome proliferator-activated receptor delta (Homo sapiens) (Q03181 whole entry, looked up): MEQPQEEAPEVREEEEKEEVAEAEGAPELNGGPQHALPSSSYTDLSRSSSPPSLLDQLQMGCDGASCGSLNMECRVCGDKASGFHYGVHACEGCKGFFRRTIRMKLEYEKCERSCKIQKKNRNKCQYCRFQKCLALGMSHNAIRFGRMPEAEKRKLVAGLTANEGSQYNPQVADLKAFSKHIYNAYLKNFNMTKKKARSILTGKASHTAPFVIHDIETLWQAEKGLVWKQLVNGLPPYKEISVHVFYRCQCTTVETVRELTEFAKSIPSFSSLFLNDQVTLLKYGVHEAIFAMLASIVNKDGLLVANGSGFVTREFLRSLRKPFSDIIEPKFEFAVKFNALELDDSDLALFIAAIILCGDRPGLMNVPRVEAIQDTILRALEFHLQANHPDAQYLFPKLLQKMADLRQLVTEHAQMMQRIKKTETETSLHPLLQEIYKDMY
Chain of Estrogen receptor (Homo sapiens) (P03372 whole entry, looked up): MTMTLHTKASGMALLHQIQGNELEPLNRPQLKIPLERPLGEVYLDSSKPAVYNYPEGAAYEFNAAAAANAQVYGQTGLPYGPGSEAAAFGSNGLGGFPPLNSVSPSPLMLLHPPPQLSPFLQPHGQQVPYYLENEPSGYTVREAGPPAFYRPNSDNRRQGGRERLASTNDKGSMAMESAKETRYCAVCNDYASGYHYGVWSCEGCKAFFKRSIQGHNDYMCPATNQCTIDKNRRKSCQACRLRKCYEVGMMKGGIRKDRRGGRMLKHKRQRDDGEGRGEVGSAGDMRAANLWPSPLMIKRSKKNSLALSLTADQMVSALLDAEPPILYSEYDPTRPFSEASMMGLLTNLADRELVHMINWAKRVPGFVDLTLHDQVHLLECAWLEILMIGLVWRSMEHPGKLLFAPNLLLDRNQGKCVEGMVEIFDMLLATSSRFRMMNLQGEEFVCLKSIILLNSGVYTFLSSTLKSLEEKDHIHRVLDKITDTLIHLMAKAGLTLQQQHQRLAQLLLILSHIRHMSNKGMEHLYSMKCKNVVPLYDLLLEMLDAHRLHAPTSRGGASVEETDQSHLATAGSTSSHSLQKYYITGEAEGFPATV
Chain of Thyroid hormone receptor beta (Homo sapiens) (P10828 whole entry, looked up): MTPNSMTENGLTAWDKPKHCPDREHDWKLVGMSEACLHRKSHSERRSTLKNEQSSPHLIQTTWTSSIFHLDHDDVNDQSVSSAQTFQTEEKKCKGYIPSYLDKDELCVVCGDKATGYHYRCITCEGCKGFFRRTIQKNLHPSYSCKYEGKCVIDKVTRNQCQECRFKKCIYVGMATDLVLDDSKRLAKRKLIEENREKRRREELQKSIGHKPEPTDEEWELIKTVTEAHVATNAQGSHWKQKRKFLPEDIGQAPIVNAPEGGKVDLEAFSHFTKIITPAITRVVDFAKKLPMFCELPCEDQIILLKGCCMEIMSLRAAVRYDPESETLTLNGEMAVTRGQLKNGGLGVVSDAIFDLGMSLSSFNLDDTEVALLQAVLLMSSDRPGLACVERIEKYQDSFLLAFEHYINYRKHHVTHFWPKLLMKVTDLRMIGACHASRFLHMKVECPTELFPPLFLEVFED
Chain of Glutathione peroxidase 1 (Homo sapiens) (P07203 whole entry, looked up): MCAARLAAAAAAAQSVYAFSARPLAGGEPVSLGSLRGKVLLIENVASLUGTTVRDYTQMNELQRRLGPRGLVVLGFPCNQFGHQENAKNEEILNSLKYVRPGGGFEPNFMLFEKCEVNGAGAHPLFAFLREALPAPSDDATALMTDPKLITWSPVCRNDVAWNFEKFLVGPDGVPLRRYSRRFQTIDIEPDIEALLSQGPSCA
Chain of Glucocorticoid receptor (Homo sapiens) (P04150 whole entry, looked up): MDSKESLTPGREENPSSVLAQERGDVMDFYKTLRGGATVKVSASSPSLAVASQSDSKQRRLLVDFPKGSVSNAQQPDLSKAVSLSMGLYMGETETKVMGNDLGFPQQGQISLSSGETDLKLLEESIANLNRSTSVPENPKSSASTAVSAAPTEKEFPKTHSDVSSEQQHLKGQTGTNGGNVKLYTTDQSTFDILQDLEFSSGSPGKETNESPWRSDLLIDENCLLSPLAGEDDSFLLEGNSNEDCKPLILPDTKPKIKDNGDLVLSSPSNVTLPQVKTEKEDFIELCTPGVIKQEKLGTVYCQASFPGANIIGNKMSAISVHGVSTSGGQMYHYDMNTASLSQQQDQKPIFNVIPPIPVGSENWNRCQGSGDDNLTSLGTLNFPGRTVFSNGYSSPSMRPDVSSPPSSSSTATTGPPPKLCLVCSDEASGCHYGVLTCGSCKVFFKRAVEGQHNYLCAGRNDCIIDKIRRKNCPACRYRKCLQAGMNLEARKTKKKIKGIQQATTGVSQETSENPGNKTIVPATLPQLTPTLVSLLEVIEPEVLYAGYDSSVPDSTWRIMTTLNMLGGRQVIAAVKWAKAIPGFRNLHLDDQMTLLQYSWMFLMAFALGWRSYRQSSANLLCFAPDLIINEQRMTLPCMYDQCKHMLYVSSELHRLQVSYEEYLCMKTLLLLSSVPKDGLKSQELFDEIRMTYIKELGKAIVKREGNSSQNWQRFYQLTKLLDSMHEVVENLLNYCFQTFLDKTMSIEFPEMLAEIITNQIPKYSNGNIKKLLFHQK
Chain of Peroxisome proliferator-activated receptor gamma (Homo sapiens) (P37231 whole entry, looked up): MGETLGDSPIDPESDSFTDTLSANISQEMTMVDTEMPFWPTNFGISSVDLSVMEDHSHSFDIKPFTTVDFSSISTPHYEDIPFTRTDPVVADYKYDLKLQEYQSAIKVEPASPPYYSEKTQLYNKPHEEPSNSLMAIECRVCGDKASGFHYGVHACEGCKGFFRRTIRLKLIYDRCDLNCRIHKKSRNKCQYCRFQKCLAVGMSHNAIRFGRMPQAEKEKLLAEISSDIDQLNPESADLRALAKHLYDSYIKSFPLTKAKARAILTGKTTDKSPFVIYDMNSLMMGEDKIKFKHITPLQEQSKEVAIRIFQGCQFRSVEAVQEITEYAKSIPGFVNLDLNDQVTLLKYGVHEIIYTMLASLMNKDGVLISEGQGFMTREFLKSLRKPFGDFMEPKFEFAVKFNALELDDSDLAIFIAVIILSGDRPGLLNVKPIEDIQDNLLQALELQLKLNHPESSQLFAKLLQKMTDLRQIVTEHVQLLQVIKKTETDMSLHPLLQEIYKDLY

Turning to `Cc1cc(CC(C)C[Si](C)(O[Si](C)(C)C)O[Si](C)(C)C)c(O)c(-n2nc3ccccc3n2)c1` (configuration not stated), the Potency result in [1], in test [2], in test [3] and in test [4] was “inactive” throughout. The activity change, negative = inhibition in test [5] (setting [15]) was -21.7% [at 19 µM].

In the case of `C[C@H]1CNCCCN1S(=O)(=O)c1cccc2cncc(F)c12`, the Potency entry in test [1], in test [2], in test [3] and in [4] was “inactive” each time. Besides, the activity change, negative = inhibition in test [5] (at 27.1 µM (top of the series)) was -27.6%; in test [5] (at 57.1 µM (top of the series)) it was -12.6%.

For the molecule `CCC(=O)O[C@H]1CC[C@H]2[C@@H]3CC[C@H]4CC(=O)[C@H](C)C[C@]4(C)[C@H]3CC[C@]12C`, the Potency entry in test [1], in [2], in test [3], in test [4] and in test [6] was “inactive” in each case. Further, in test [5] (setting [15]), the activity change, negative = inhibition was -28.3%.

On to `OCC=Cc1ccccc1`, for which the Potency entry in test [1], in test [2], in [3], in test [4] and in test [7] was “inactive” each time. In addition, the activity change, negative = inhibition in test [5] (setting [15]) was -22.7%.

On to `O=C(O)CC(O)(CC(=O)O)C(=O)O`, for which the Potency result in test [8], in [11], in test [1], in test [2], in test [3] and in test [4] was “inactive” throughout. Besides, the Potency result in [7] was “inactive”. Besides, in [9], the activation was 1.56% (inactive). Moreover, the molecule was called inactive in test [10] and in test [14]. Besides, the activity change % (negative = inhibition) in test [12] is -10.8% (inactive) and 10.6% (inactive). Besides, in test [13], the Potency result is “inactive and 54.5 µM (active)”. Also, the activity change, negative = inhibition in test [5] (setting [15]) was -17.5%.

Turning to `Cc1ccc(Sc2ccccc2N2CCNCC2)c(C)c1`, the Potency entry in test [1], in [2], in [3] and in test [4] was “inactive” each time. For the same molecule, the Potency in test [5] (setting [15]) was 22.4 µM (active). The activity change, negative = inhibition in test [5] (setting [15]) is -7.77%.

`NC(=O)[C@@H]1C[C@]2(NC(=O)NC2=O)c2cc(F)ccc2O1`: the Potency result in [1], in test [2], in test [3] and in test [4] was “inactive” each time. In addition, in test [5] (setting [15]), the activity change, negative = inhibition is -14.3%.
